This is a sample that favours compounds with a hit; in the whole collection about 2.4% have one here.
D2 PAM-1 – human D2 receptor positive allosteric modulation; 0.23% of 360,000 active; DiscoveRx D2 beta-arrestin cells, luminescence, 90 min; 100% = 57 uM dopamine signal; potentiation, % (no concentration beside the values); in the data active = potentiation above about 50%; inconclusive = mostly about 30% to 49%
Target sequence (P14416 whole entry, looked up): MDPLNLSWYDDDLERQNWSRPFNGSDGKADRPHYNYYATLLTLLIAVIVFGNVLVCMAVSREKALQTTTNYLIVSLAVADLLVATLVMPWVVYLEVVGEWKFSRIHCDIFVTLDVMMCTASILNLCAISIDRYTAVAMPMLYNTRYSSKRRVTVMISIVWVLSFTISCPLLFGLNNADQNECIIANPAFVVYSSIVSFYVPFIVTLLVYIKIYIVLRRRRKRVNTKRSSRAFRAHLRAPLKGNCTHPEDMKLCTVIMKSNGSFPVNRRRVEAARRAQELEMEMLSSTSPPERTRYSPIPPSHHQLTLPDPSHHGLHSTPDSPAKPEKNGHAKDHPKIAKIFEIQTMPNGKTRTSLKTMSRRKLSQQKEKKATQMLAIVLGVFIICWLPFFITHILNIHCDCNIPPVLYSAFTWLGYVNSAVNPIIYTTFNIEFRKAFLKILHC
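PathHunter beta-arrestin assay in DiscoveRx D2 cells. Compounds were added with an EC20 of dopamine (50 nM final) for 90 min at 37 deg C. Luminescence was read 1 h after detection reagent, with 57 uM dopamine as the EC100 control.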
D2 PAM-2 – D2 dopamine receptor (human) potentiation. 0.34% of 340,000 active. potentiation, % at 10 µM. P14416. HEK293 T-REx D2, calcium flux, EC20 dopamine potentiation. AID 485347;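 active = potentiation over 3 SD above the plate norm, cut at about 30% in these data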; note: 0% is about no effect
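Primary screen. Calcium kinetics in induced HEK293 T-REx D2 cells: compound pre-addition 180 s, EC20 dopamine, 180 s more.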
D2 ag-1 – activates the human D2 dopamine receptor. P14416. DiscoveRx PathHunter D2 beta-arrestin, luminescence, 90 min; 100% = 57 uM dopamine signal. activation, % (test concentration not listed). 0.084% of 360,000 active. AID 624465; in the data active = activation above about 40%; inconclusive = between about 15% and that limit
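Agonist mode: compounds alone added to overnight-plated D2 PathHunter cells for 90 min at 37 C, with 57 uM final dopamine (EC100) defining full response. Beta-arrestin recruitment detected by chemiluminescent reagent, read after 1 h at ambient temperature.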
D2 antag – antagonists of human D2 dopamine receptor | P14416 | 2% of 340,000 active | HEK293 TREx D2 cells, calcium flux, dopamine EC80 | inhibition, % at 10 µM; in the data active = inhibition above about 30%; inactive = below that, where a call was filed; note: 0% is about no effect
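Read-out: kinetic calcium fluorescence (1 cycle/s) in inducible HEK293 T-REx D2 cells after an EC80 dopamine addition that followed 180 s compound preincubation. Loss of the dopamine response indicates antagonism.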
D2 ag-2 – agonists of human D2 dopamine receptor; P14416; HEK293 T-REx D2 cells, calcium flux agonist mode; 0.53% of 340,000 active; activation, % at 2 µM; AID 485358;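 active = activation over 3 SD above normal in the single-dose calcium agonist read, cut at about 30% in these data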; note: 0% is about no effect
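Agonism is scored from calcium flux in a force-coupled, inducible HEK293 cell line expressing D2, read kinetically for 180 s after compound addition against dopamine controls.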
The depositor's hits bear a star; ? = inconclusive; · = not tested or not shown.

SMILES | D2 PAM-1 | D2 PAM-2 | D2 ag-1 | D2 antag | D2 ag-2
CCOC(=O)c1cc(-c2ccccc2)n(-c2cccc(C(=O)Nc3ccc(OCC)cc3)c2)c1C | · | -5 | · | · | -1
c1ccc(-c2ncnc3nc4n(c23)CCC4)cc1 | -4 | -2 | 0 | 34* | 0
COCCNC(=O)CCCN1C(=O)CCn2nc(-c3cccn3C)cc21 | · | -5 | · | · | ·
CSc1ccc(/C=C/c2nc3ccccc3n2S(=O)(=O)c2ccc(Br)cc2)cc1 | · | -2 | · | · | 0
CC1Cc2nc(SCC(=O)OCc3ccccc3)n(C)c(=O)c2S1 (stereo not drawn) | -11 | 35* | -1 | -5 | -1
Cc1cccc(S(=O)(=O)Nc2ccc(-c3cn4ccccc4n3)cc2)c1 | 23 | 10 | 0 | 1 | 0
Cc1ccc(SCC(=O)OCC(=O)N(C)CC(=O)Nc2ccc(F)cc2)cc1C | 10 | 6 | 0 | 38* | 12
COc1ccc(Cl)cc1C(=O)NNC(=O)COC(=O)CCN=C1NS(=O)(=O)c2ccccc21 | -53 | -1 | -20 | 30* | -1
Clc1ccccc1CN(Cc1ccccc1)C(c1cccs1)c1nnnn1C1CCCC1 (stereo not drawn) | -17 | -6 | -5 | 50* | 0
Cc1ccc(N2CCN(c3c(CN4CCCC4)c(=O)oc4ccccc34)CC2)c(C)c1 | · | -6 | · | · | 0
COc1ccccc1C(CNC(=O)c1ccco1)N1CCCC1 (stereo not drawn) | -10 | -13 | -5 | 37* | 1
CCOC(=O)c1ccc(NC(=O)c2nc[nH]c2C(=O)N2CCc3ccccc3C2)cc1 | -9 | -13 | -4 | 5 | 1
O=C(CN1CCN(c2ccccn2)CC1)Nc1ccccc1 | -11 | 8 | 6 | 31* | 1
CCOC(=O)c1scc(-c2ccc(C)cc2)c1S(=O)(=O)N1CCN(c2ccccc2)CC1 | · | 0 | · | · | ·
COc1ccc(NS(=O)(=O)c2coc(C(N)=O)c2)cc1Cl | 0 | -2 | 4 | 31* | 1
CCOC(=O)c1c(C)oc2c1c(CN1CCN(C(=O)OCC)CC1)c(O)c1ccccc12 | 75* | -3 | ? | 5 | 1
COc1ccc(-n2ncc(C(=O)Nc3ccc4c(c3)OCO4)c2C2CCN(C(=O)OC(C)(C)C)CC2)cc1 | · | -7 | · | · | 0
C[C@@H]1CN(Cc2nnnn2CC(=O)NCCCn2cccn2)C[C@H](C)O1 | -4 | · | -2 | · | ·
CCC1(c2ccc(Cl)cc2)NC(=O)N(Cc2ccc(C(=O)OC)cc2)C1=O (stereo not drawn) | 7 | 35* | 1 | 4 | 2
CN1C(=O)/C(=C/c2ccc(OC(=O)c3ccco3)cc2)SC1=S | -21 | 2 | 0 | -13 | -3
COc1nc(OC)nc(N2CCC(C(=O)NCC3CCCCC3)CC2)n1 | -4 | 14 | 0 | -5 | -1
CSCSC1=C(C#N)C(c2ccc(Cl)cc2)C(C(C)=O)=C(C)N1 (stereo not drawn) | · | -4 | · | 32* | 2
Cc1nn(-c2ccccn2)c2c1C(=O)C(Br)CC2 (stereo not drawn) | 54* | 0 | ? | -2 | 1
CCCCNc1c(-c2ccc(SC3CCCCC3)c(OC)c2)nc2ccc(C)cn12 | 2 | · | 7 | · | ·
CC1CCN(CC[C@H]2CCCN2S(=O)(=O)c2cccc(O)c2)CC1 | -23 | -21 | -5 | 34* | 0
SMILES | D2 PAM-1 | D2 PAM-2 | D2 ag-1 | D2 antag | D2 ag-2
O=C(CCC(=O)Nc1ccc(F)cc1)N/N=C/c1ccccc1O | -20 | -7 | -2 | 34* | 0
CC1CCN(Cc2c(C(=O)N/N=C/c3cc(Br)ccc3O)nnn2-c2nonc2N)CC1 | -3 | 6 | -4 | 8 | 2
CCN(CC)C(CNS(=O)(=O)c1ccc(Cl)cc1)c1ccccc1 (stereo not drawn) | -8 | 1 | -10 | 39* | -1
Cn1c(NCC(O)c2ccccc2)nc2c1c(=O)n(Cc1ccc(Cl)cc1)c(=O)n2C (stereo not drawn) | -2 | 5 | -2 | -13 | 0
Cc1cc(=O)[nH]c(N2CCCNCC2)n1 | 5 | 9 | -3 | 0 | 0
N#Cc1c(/N=C/C=C/c2ccccc2)sc2c1CCCC2 | 27 | 31* | ? | -11 | 1
CCCOc1ccc(N2C(=O)CC(NNC(=O)c3ccc(COc4ccccc4)o3)C2=O)cc1 (stereo not drawn) | -12 | 3 | 6 | -1 | -1
CC(CCN1CCN(c2ccc(F)cc2)CC1)c1ccccc1 (stereo not drawn) | -33 | -21 | -5 | 88* | 2
Cc1ccc(NC(=O)CN2C(=O)NC(C)(c3ccc(Cl)cc3)C2=O)cc1 (stereo not drawn) | -6 | 1 | -3 | -7 | 3
